From ChEMBL document CHEMBL1157539, “Thousands of chemical starting points for antimalarial lead identification” (Nature, 2010) come the findings set out here.

This test deals with HepG2. Nature of the test: GSK_TCMDC: Percent inhibition of human HepG2 cell line. Test compounds present at 10uM. The test is classed as functional.
With `CCN(CC)CCNc1ccnc2[nH]c3ccc([N+](=O)[O-])cc3c12`, the Inhibition stood at 6%. In turn, `CN1CCN(c2cc3c(cc2Cl)CCN3C(=O)Cc2ccc(NC(=O)Nc3cccc4ccccc34)cc2)CC1` returned an Inhibition of 12%. As to `Cc1c(Cn2nc(Cl)c(N3CCNCC3)cc2=O)cccc1NC(=O)Nc1ccc(-c2ccccc2)cc1.O=C(O)C(F)(F)F`, the Inhibition is listed as 96%. In turn, `COCCNCc1cccc(-c2ccc3c(Nc4ccc(Oc5ccccc5)cc4)ccnc3c2)c1` displayed an Inhibition of 25%. The same measure for `Cc1cccc2nc(-c3ccc(-c4cccc(CNCCCN5CCCC5=O)c4)s3)[nH]c12.O=C(O)C(F)(F)F`: 14%. On to `COc1c(C2CCN(CCCCNC(=O)c3ccc(-c4ccc(NC(=O)C(F)(F)F)cc4)cc3)CC2)ccc2c1CCCC2`, for which the Inhibition worked out at 95%.

Regarding `O=C(n1c(-c2cc3ccccc3n2C(=O)C(F)(F)F)cc2ccccc21)C(F)(F)F`, the Inhibition worked out at 30%. `O=C(NCCCCCN1CCC(c2c[nH]c3ccccc23)CC1)Nc1ccc(Cl)cc1Cl` gave an Inhibition of 71%. For `CCOc1ccc(OCC(=O)Nc2nc(-c3ccc(OC)cc3)c(C)s2)cc1`, the Inhibition came out at 0%. `COc1cccc(CN2CCC3(CC2)CN(C(=O)Nc2ccc(Cl)c(Cl)c2)C3)c1` had an Inhibition of 29%. `COc1cc2nc(N3CCC(CNC(=O)c4ccc(-c5ccc(C#N)cc5)cc4)CC3)nc(N)c2cc1OC` returned an Inhibition of 21%.

For `O=C(/C=C/c1ccc(Cl)c(Cl)c1)NCCCCCN1CCC(NC(=O)Nc2ccccc2F)CC1`, the Inhibition came out at 14%. The value for `O=C(Nc1cccc(-c2ccc(-c3nc4cc(F)ccc4[nH]3)cc2)c1)c1csnn1` was 22%; that for `COc1cc2nc(Nc3ccc(Oc4ccccc4)cc3)nc(Nc3ccc(Oc4ccccc4)cc3)c2cc1OC` was 5%; that for `CCN(CC)CCOc1cc2c(cc1Br)-c1cc(Br)c(OCCN(CC)CC)cc1C2=NO.Cl` was 99%. Consider `Cl.c1ccc(Oc2ccc(Nc3ccnc(Nc4ccc5cn[nH]c5c4)n3)cc2)cc1`, for which the Inhibition amounted to 6%. The value for `O=C(NCc1ccc(Cl)cc1)c1ccc(CN2CCCN(CC3CCCCC3)CC2)cc1.O=C(O)C(F)(F)F` was 18%. Compound `CN(/N=C/C=C/c1ccc(Cl)cc1)c1nc(NCCc2ccc(O)cc2)nc(N2CCNCC2)n1` gave an Inhibition of 14%. In the case of `O=C(Nc1ccc(C(=O)OCC2CCCCC2)cc1)N[C@@H](Cc1ccc(O)cc1)C(=O)NC1CCN(Cc2ccc(O)cc2)C1.O=C(O)C(F)(F)F` (some centres undefined), the Inhibition is 6%. Take `CC(C)NCc1cccc(-c2ccc(NC(=O)c3ccc(F)cc3)cc2)c1.O=C(O)C(F)(F)F`: the Inhibition was determined as 7%. For the compound `O=C(CN1CCN(C(C(=O)Nc2cc(C(F)(F)F)ccc2Cl)c2ccccc2)CC1)NC1CC1` (centres undefined), the Inhibition is 0%. Consider `CN(C)CCOc1ccc(-c2cc(-c3ccnc(N)n3)c(-c3ccc(Cl)c(O)c3)o2)cc1`, for which the Inhibition was 14%. In turn, `CNC(=O)c1cncc(/C=C/c2ccccc2S(N)(=O)=O)c1` displayed an Inhibition of 17%. For the compound `Cc1cccc2nc(-c3ccc(-c4ccc(CN5CCCC(N)C5)cc4)cc3)[nH]c12.O=C(O)C(F)(F)F` (centres undefined), the Inhibition is recorded as 33%. `COc1ccccc1COc1c(C)nc(N)nc1N.Cl` yielded an Inhibition of 32%. As to `COCCN1CCC(N(Cc2ccc(-c3ccc(C(F)(F)F)cc3)cc2)C(=O)Cn2c(CCc3cccc(F)c3F)cc(=O)c3c2CCC3)CC1.O=C(O)C(O)C(O)C(=O)O`, the Inhibition is 31%.

With `CN(CCc1ccccn1)Cc1ccc(-c2ccc(-c3nc4ccccc4[nH]3)s2)cc1`, the Inhibition amounted to 29%. The value for `Brc1ccsc1-c1nc(NCCC(c2ccccc2)c2ccccc2)no1` was 17%. `CC(C)CNC(=O)CN1C(=O)C(c2ccccc2)(c2ccccc2)N=C1N` registered an Inhibition of 15%. `O=C(/C=C/c1ccc(Cl)c(Cl)c1)N1CCC(CCCN2CCC(c3c[nH]c4ccccc34)CC2)CC1` registered an Inhibition of 44%. Regarding `Nc1nccc2ccc(-c3cccc(O)c3)cc12`, the Inhibition came to 43%.

Turning to `COc1cccc(C(=O)Nc2ccc(Oc3ccc(Cl)cc3)cc2)c1`, the Inhibition is listed as 33%. Compound `NC1=NC(c2ccccc2)(c2ccccc2)C(=O)N1CC1CCC1.O=CO` displayed an Inhibition of 17%. `O=C(O)C(F)(F)F.O=C1CCCN1CCCNCc1ccc(-c2ccc(-c3nc4cc(C(F)(F)F)ccc4[nH]3)s2)cc1` registered an Inhibition of 9%. Compound `COc1cc(F)c2nccc([C@@H](O)CN3CCC(NCc4ccc5c(n4)NC(=O)CS5)C(F)C3)c2c1.Cl` (some centres undefined) came in with an Inhibition of 32%. `CC(C)Cc1cn(-c2nc(C(=N)N)cs2)c2cc(Cl)ccc12`: the Inhibition was 98%. `Cn1nc(C(=O)N2CCC(c3[nH]ncc3Cc3ccccc3)CC2)c2ccccc2c1=O` showed an Inhibition of 5%. `N#Cc1ccccc1N1CCN(C2CCC(NC(=O)c3n[nH]c4cc(C(F)(F)F)ccc34)CC2)CC1` (centres undefined) had an Inhibition of 15%. `Cn1ccnc1CNC(=O)c1ccc(-c2cccc(-c3nc4cc(F)ccc4[nH]3)c2)cc1` came in with an Inhibition of 8%.

A word on the Inhibition: it is the relative decrease from the control value, in per cent.
